The source of these data is the supplement of paper PMC6555819.

What all share (experiment): PBM binding z-score (relative to random genomic background probes); higher = stronger binding; sequences stand for … in GC…GCGATTGACAGCGTAGAATGAAGG
In test [1] the test system is FXR:RXRa (NR concentration 270 nM, RXRa partner concentration 90 nM). The essentials: (§1)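 Ligand-free nuclear receptor dimers were applied to custom Agilent 4×180K protein-binding microarrays whose double-stranded probes carried direct-repeat seeds, single-nucleotide variants, half-site ablations and random human genomic background sequences in 34-nt variable regions. Incubation lasted 1 h. Binding z-scores were computed against the random background probes from regression-normalized fluorescence.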

In test [2] the test system is LXRa:RXRa (NR concentration 270 nM, RXRa partner concentration 90 nM). The essentials:
as §1

The test system of test [3] is LXRa homodimer (NR concentration 270 nM). The essentials: as §1
For test [4], the system named is LXRb:RXRa (NR concentration 270 nM, RXRa partner concentration 90 nM). The essentials:
as §1

The subject of test [5] is LXRb homodimer (NR concentration 270 nM). The method in brief:
as §1

For test [6], the system named is PPARa:RXRa (NR concentration 270 nM, RXRa partner concentration 90 nM). The method in brief: as §1
Test [7] relates to PPARg:RXRa (NR concentration 180 nM, RXRa partner concentration 90 nM). The method in brief:
as §1

Test [8] deals with PPARg:RXRa 270nM:90nM, anti-RXR (NR concentration 270 nM, RXRa partner concentration 90 nM). The method in brief:
as §1

Test [9] has as its system PPARg:RXRa 30nM:10nM, anti-RXR (NR concentration 30 nM, RXRa partner concentration 10 nM). The method in brief: as §1
The test system of test [10] is PPARg:RXRa 90nM:30nM, anti-RXR (NR concentration 90 nM, RXRa partner concentration 30 nM). The method in brief:
as §1

For the sequence CCAGACAGGTGAGAAGTTAACTCAGCCTCGATTA, the PBM binding z-score in test [1] is -0.198; in [2], -0.285; in test [3] it was -0.173; in [4], 0.0436; in test [5], -0.306; in test [6], 0.706. Also, the PBM binding z-score in [7] was 0.596; in [8], 1.25; in test [9], -0.0978; in test [10], 0.58.

For ACAGTCAGGTGAGTGAAGGTAACTCAGCTGGACG, the PBM binding z-score was 0.264 in [1]; 0.217 in [2]; -0.578 in [3]; -0.682 in [4]; -0.538 in [5]; -0.317 in [6]. Further, the PBM binding z-score in test [7] is 0.268; in [8], 0.101; in test [9], -0.17; in test [10], -0.277.

For the sequence CCTAGCAGGACAATCTGGGTCACTCAAGGCTTGA, the PBM binding z-score in test [1] was 1.05; in test [2], 0.686; in test [3] it was -0.28; in [4] it was 0.742; in test [5], -0.672; in test [6], 3.31. In addition, the PBM binding z-score in test [7] was 2.44; in test [8] it was 2.26; in test [9], 0.245; in test [10], 1.56.

As to CAAACTAGGTCACTGGAAGGTCAAAGTCCGCATG, the PBM binding z-score in test [1] stood at 5.47; in test [2] it was 5.41; in [3], 4.68; in [4] it was 4.88; in test [5], 1.36; in test [6] it was 5.88. Further, the PBM binding z-score in test [7] stood at 9.17; in test [8], 7.25; in test [9], 5.53; in test [10], 7.22.

CCTTACGGGTCACTCCACGTTATAGCATCGGAGT: the PBM binding z-score in test [1] worked out at 4.04; in [2], 3.03; in test [3], 0.131; in [4] it was 2.58; in [5], 0.341; in test [6], 4.28. For the same sequence, the PBM binding z-score in [7] came to 3.02; in [8], 3.29; in test [9] it was 1.1; in test [10], 2.31.

For AATACAGGGTCACTATGCCAGAGTAGGTACGAAT, the PBM binding z-score in test [1] was determined as 5.56; in test [2], 4.68; in test [3], 1.16; in [4], 3.79; in test [5], 1.06; in [6], 5.44. Also, the PBM binding z-score in test [7] came out at 6.37; in test [8], 4.87; in test [9], 2.05; in test [10], 3.73.

Regarding GCGACTGGGGCATCAGCAGGTTACCACAACTTAA, the PBM binding z-score is -0.0917 in [1]; -0.185 in test [2]; -0.291 in [3]; 0.725 in test [4]; -0.793 in test [5]; 0.935 in test [6]. Moreover, the PBM binding z-score in test [7] is 0.922; in test [8] it was 1.13; in test [9], -0.162; in [10], -0.0671.

For the sequence ATCTCTAGGTAAGAGTCAGTTCAGTGAAGAACGC, the PBM binding z-score in test [1] was 0.322; in test [2], 0.41; in test [3], 0.44; in test [4], 0.262; in test [5], 0.685; in test [6], 0.413. For the same sequence, the PBM binding z-score in [7] was 0.239; in test [8], 1.03; in test [9] it was 0.45; in test [10] it was 0.958.

Take TCTTGTAGATCAGCAGGTTAAGTAAGCTGGCCAA: the PBM binding z-score was 0.169 in test [1]; 0.366 in [2]; -0.23 in test [3]; 0.424 in [4]; -0.524 in test [5]; 0.865 in test [6]. Moreover, the PBM binding z-score in test [7] is -0.624; in [8], 1.25; in [9], 2.73; in [10], 2.04.

Take ATCTCTAGGTAAAGATAGTTCAGTCAATGCAAAT: the PBM binding z-score in test [1] turned out to be 0.395; in test [2] it was 4.34; in test [3], 0.831; in test [4], 0.948; in test [5], 0.433; in [6], 0.518. The PBM binding z-score in [7] amounted to 0.623; in [8] it was 0.469; in test [9], 0.292; in test [10], 0.471.

Consider TCTTGTAGACCAAAGGTTAAGAAAGCCGAAGCCT, for which the PBM binding z-score in [1] was 1.29; in test [2], 1.9; in [3], -0.151; in [4] it was 1.82; in test [5] it was -0.338; in test [6], 4.78. Besides, the PBM binding z-score in test [7] came to 8.36; in test [8], 8.52; in [9], 8.06; in test [10], 9.8.

In the case of CCGACTGGGGCAGAAGGGTTACCATACCATCCGG, the PBM binding z-score was -0.34 in test [1]; -0.358 in test [2]; -0.422 in [3]; -0.143 in test [4]; -0.958 in test [5]; 0.847 in test [6]. Besides, the PBM binding z-score in test [7] was 1.13; in test [8], 1.14; in [9], -0.416; in [10], 0.389.
